# Source: PubChem BioAssay
# Values without a mark were called inactive. How the calls were made is not given here. Where a SMILES comes first, the peptide text is derived from it. The star is where a group is joined. Boc = CC(C)(C)OC(=O)*
# Target: Pantothenate synthetase (Mycobacterium tuberculosis (strain ATCC 25618 / H37Rv)) (UniProt P9WIL5)
# Assay: Coupled enzyme confirmation of inhibitors against recombinant Mtb PanC (AID 375);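 further: 0% = full reaction with vehicle and 100% = no enzyme background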
# Conditions: coupled enzyme assay; at 10 µM, stronger effect = higher value
# Chain of Pantothenate synthetase (Mycobacterium tuberculosis (strain ATCC 25618 / H37Rv)) (P9WIL5 whole entry, looked up): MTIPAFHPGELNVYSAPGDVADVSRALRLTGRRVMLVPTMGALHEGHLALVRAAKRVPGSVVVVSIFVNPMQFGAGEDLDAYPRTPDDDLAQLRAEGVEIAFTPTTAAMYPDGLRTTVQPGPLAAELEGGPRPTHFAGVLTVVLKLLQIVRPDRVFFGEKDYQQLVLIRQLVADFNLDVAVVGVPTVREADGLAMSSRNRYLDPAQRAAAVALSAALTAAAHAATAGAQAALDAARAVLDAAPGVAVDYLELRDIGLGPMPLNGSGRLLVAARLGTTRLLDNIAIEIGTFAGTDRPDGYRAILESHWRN
row,Structure (SMILES),inhibition [%]
1,COc1ccccc1-c1c(C)nn2c(N3CCC4(CC3)OCCO4)cc(C)nc12,5
2,Cc1ccc(C(=O)CC2(O)C(=O)N(C)c3ccc(Br)cc32)c(C)c1 (stereo unspecified),0
3,C=CCOc1ccc(/C(O)=C2\C(=O)C(=O)N(CCOC)C2c2cccnc2)cc1 (stereo unspecified),0
4,CC(C)(C)C1=C[C@@H](CO)C[C@@H](CO)C1,0
5,CN1CCN(Cc2nc3c(c(=O)n(C)c(=O)n3C)n2Cc2ccccc2Cl)CC1,0
6,Cc1ccc(OCC(O)Cn2c(NCCc3ccccc3)nc3c2c(=O)[nH]c(=O)n3C)cc1 (stereo unspecified),0
7,Cc1nnc(SCc2nc3ccccc3s2)n1-c1ccccc1,3
8,CCC(C)C(NC(=O)OC(C)(C)C)C(=O)NC(CC(C)C)C(N)=O (stereo not drawn) (Boc-Ile-Leu-NH2; configuration not given here),0
9,Cc1c(C(=O)OCC(C)(C)CN(C)C)oc2ccccc12,1
10,Cc1ccc(NC(=O)CCC(=O)O)cc1F,0
11,COc1ccc(N2CCN(CCCNC(=O)C3(S(=O)(=O)c4ccc(Cl)cc4)CC3)CC2)cc1,0
12,Cc1ccnc(NC(=O)CCC(=O)N(CC(=O)NC2CCCCC2)c2cccc(C)c2C)c1,0
13,CCC(C)N=C1SCC(C)(/C=N/O)S1 (stereo unspecified),0
14,COC(=O)c1ccccc1NC(=O)c1ccc(COc2ccccc2)o1,0
15,CCSC(SCC)[C@H](O)[C@@H](O)[C@H](O)[C@H](O)CO,2
16,O=S(=O)(NCc1cn2ccsc2n1)c1ccc2c(c1)OCCO2,0
